# Shown is part of a subset that was picked to be rich in the strongest signals.
# B1: Aap lectin (Staphylococcus epidermidis) (protein)
# chain: VNLNYSSPFMSLLSMPADSSSNNTKNTIDIPPTTVKGRDNYDFYGRVDIESNPTDLNATNLTRYNYGQPPGTTTAGAVQFKNQVSFDKDFDFNIRVANNRQSNTTGADGWGFMFSKKDGDDFLKNGGILREKGTPSAAGFRIDTGYYNNDPLDKIQKQAGQGYRGYGTFVKNDSQGNTSKVGSGTPSTDFLNYADNTTNDLDGKFHGQKLNNVNLKYNASNQTFTATYAGKTWTATLSELGLSPTDSYNFLVTSS
# Legend:
# Test in all cases: glycan array binding signal (z-score within array); higher = stronger binding
# Settings in all cases: glycan notation: IUPAC condensed, linker removed
# [1] = target: Fuc(a1-2)Gal(b1-3)GlcNAc(b1-2)Man(a1-3)[Fuc(a1-2)Gal(b1-3)GlcNAc(b1-2)Man(a1-6)]Man(b1-4)GlcNAc(b1-4)[Fuc(a1-6)]GlcNAc
# Method in brief: (§1)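 The binding signal is a Z-score computed within each array and averaged over linkers. Arrays of the same protein sequence at different concentrations or buffers were also averaged together. Data originate from 3228 arrays in the Consortium for Functional Glycomics database, kept only where the protein sequence was available.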
# [2] = target: Fuc(a1-2)Gal(b1-3)GlcNAc(b1-3)Gal(b1-4)Glc
# Method in brief: as §1
# [3] = target: Fuc(a1-2)Gal(b1-4)GlcNAc(b1-2)Man(a1-3)[Fuc(a1-2)Gal(b1-4)GlcNAc(b1-2)Man(a1-6)]Man(b1-4)GlcNAc(b1-4)[Fuc(a1-6)]GlcNAc
# Method in brief: as §1
# [4] = target: Fuc(a1-2)Gal(b1-4)[Fuc(a1-3)]GlcNAc(b1-3)Gal(b1-4)[Fuc(a1-3)]GlcNAc(b1-3)Gal(b1-4)[Fuc(a1-3)]GlcNAc
# Method in brief: as §1
# [5] = target: Fuc(a1-2)[Gal(a1-3)]Gal(b1-3)GlcNAc(b1-2)Man(a1-3)[Fuc(a1-2)[Gal(a1-3)]Gal(b1-3)GlcNAc(b1-2)Man(a1-6)]Man(b1-4)GlcNAc(b1-4)[Fuc(a1-6)]GlcNAc
# Method in brief: as §1
# [6] = target: Fuc(a1-2)[Gal(a1-3)]Gal(b1-4)GlcNAc
# Method in brief: as §1
# [7] = target: Fuc(a1-2)[Gal(a1-3)]Gal(b1-4)GlcNAc(b1-3)[Fuc(a1-2)[Gal(a1-3)]Gal(b1-4)GlcNAc(b1-6)]GalNAc
# Method in brief: as §1
# [8] = target: Fuc(a1-2)[Gal(a1-3)]Gal(b1-4)GlcNAc(b1-6)GalNAc
# Method in brief: as §1
# [9] = target: Fuc(a1-2)[GalNAc(a1-3)]Gal(b1-3)GalNAc(b1-3)Gal(a1-4)Gal(b1-4)Glc
# Method in brief: as §1
# [10] = target: Fuc(a1-2)[GalNAc(a1-3)]Gal(b1-4)GlcNAc(b1-3)GalNAc
# Method in brief: as §1
# [11] = target: Fuc(a1-3)[Gal(b1-4)]GlcNAc(b1-3)Gal(b1-4)[Fuc(a1-3)]GlcNAc(b1-3)Gal(b1-4)[Fuc(a1-3)]GlcNAc
# Method in brief: as §1
# [12] = target: Fuc(a1-3)[Gal3S(b1-4)]GlcNAc6S
# Method in brief: as §1
# Fuc(b1-3)GlcNAc = target: Fuc(b1-3)GlcNAc
# Method in brief: as §1
# [13] = target: Gal(a1-3)Gal(b1-3)GlcNAc(b1-2)Man
# Method in brief: as §1
# [14] = target: Gal(a1-3)Gal(b1-3)GlcNAc(b1-2)Man(a1-3)[Gal(a1-3)Gal(b1-3)GlcNAc(b1-2)Man(a1-6)]Man(b1-4)GlcNAc(b1-4)GlcNAc
# Method in brief: as §1
# Gal(b1-3)GlcNAc(b1-2)Man = target: Gal(b1-3)GlcNAc(b1-2)Man
# Method in brief: as §1
# [15] = target: Gal(b1-3)GlcNAc(b1-2)[Gal(b1-3)GlcNAc(b1-6)]Man(a1-6)[Gal(b1-3)GlcNAc(b1-2)Man(a1-3)]Man(b1-4)GlcNAc(b1-4)GlcNAc
# Method in brief: as §1
# [16] = target: Gal(b1-3)GlcNAc(b1-3)Gal(b1-4)[Fuc(a1-3)]GlcNAc
# Method in brief: as §1
# [17] = target: Gal(b1-3)GlcNAc(b1-3)GalNAc
# Method in brief: as §1
# Gal(b1-4)GlcNAc(b1-2)Man = target: Gal(b1-4)GlcNAc(b1-2)Man
# Method in brief: as §1
# [18] = target: Gal(b1-4)GlcNAc(b1-2)Man(a1-3)[Gal(b1-4)GlcNAc(b1-2)Man(a1-6)][GlcNAc(b1-4)]Man(b1-4)GlcNAc(b1-4)[Fuc(a1-6)]GlcNAc
# Method in brief: as §1
# [19] = target: Gal(b1-4)GlcNAc(b1-2)[Gal(b1-4)GlcNAc(b1-6)]Man(a1-6)[GlcNAc(b1-4)][Gal(b1-4)GlcNAc(b1-2)Man(a1-3)]Man(b1-4)GlcNAc(b1-4)GlcNAc
# Method in brief: as §1
# [20] = target: Gal(b1-4)GlcNAc(b1-3)Gal(b1-4)Glc
# Method in brief: as §1
# [21] = target: Gal(b1-4)GlcNAc(b1-3)Gal(b1-4)GlcNAc(b1-2)[Gal(b1-4)GlcNAc(b1-3)Gal(b1-4)GlcNAc(b1-6)]Man(a1-6)[Gal(b1-4)GlcNAc(b1-3)Gal(b1-4)GlcNAc(b1-2)Man(a1-3)]Man(b1-4)GlcNAc(b1-4)GlcNAc
# Method in brief: as §1
# [22] = target: Gal(b1-4)GlcNAc(b1-3)Gal(b1-4)GlcNAc(b1-3)Gal(b1-4)GlcNAc(b1-2)Man(a1-3)[Gal(b1-4)GlcNAc(b1-3)Gal(b1-4)GlcNAc(b1-3)Gal(b1-4)GlcNAc(b1-2)Man(a1-6)]Man(b1-4)GlcNAc(b1-4)[Fuc(a1-6)]GlcNAc
# Method in brief: as §1
# [23] = target: Gal(b1-4)GlcNAc(b1-3)Gal(b1-4)GlcNAc(b1-3)Gal(b1-4)GlcNAc(b1-3)Gal(b1-4)GlcNAc(b1-2)[Gal(b1-4)GlcNAc(b1-3)Gal(b1-4)GlcNAc(b1-3)Gal(b1-4)GlcNAc(b1-3)Gal(b1-4)GlcNAc(b1-6)]Man(a1-6)[Gal(b1-4)GlcNAc(b1-3)Gal(b1-4)GlcNAc(b1-3)Gal(b1-4)GlcNAc(b1-3)Gal(b1-4)GlcNAc(b1-2)Man(a1-3)]Man(b1-4)GlcNAc(b1-4)[Fuc(a1-6)]GlcNAc
# Method in brief: as §1
# [24] = target: Gal(b1-4)GlcNAc(b1-3)Gal(b1-4)GlcNAc(b1-3)Gal(b1-4)GlcNAc(b1-3)Gal(b1-4)GlcNAc(b1-3)Gal(b1-4)GlcNAc(b1-2)Man(a1-3)[Gal(b1-4)GlcNAc(b1-3)Gal(b1-4)GlcNAc(b1-3)Gal(b1-4)GlcNAc(b1-3)Gal(b1-4)GlcNAc(b1-3)Gal(b1-4)GlcNAc(b1-2)Man(a1-6)]Man(b1-4)GlcNAc(b1-4)[Fuc(a1-6)]GlcNAc
# Method in brief: as §1
binder,measurement,setting,value
B1,glycan array binding signal (z-score),[1],2.87
same,glycan array binding signal (z-score),[2],-0.68
same,glycan array binding signal (z-score),[3],-0.829
same,glycan array binding signal (z-score),[4],-0.534
same,glycan array binding signal (z-score),[5],3.02
same,glycan array binding signal (z-score),[6],3.04
same,glycan array binding signal (z-score),[7],2.98
same,glycan array binding signal (z-score),[8],-0.267
same,glycan array binding signal (z-score),[9],-0.573
same,glycan array binding signal (z-score),[10],0.8
same,glycan array binding signal (z-score),[11],0.476
same,glycan array binding signal (z-score),[12],-0.816
same,glycan array binding signal (z-score),Fuc(b1-3)GlcNAc,0.487
same,glycan array binding signal (z-score),[13],2.18
same,glycan array binding signal (z-score),[14],2.88
same,glycan array binding signal (z-score),Gal(b1-3)GlcNAc(b1-2)Man,3.17
same,glycan array binding signal (z-score),[15],-0.728
same,glycan array binding signal (z-score),[16],-0.351
same,glycan array binding signal (z-score),[17],0.183
same,glycan array binding signal (z-score),Gal(b1-4)GlcNAc(b1-2)Man,3
same,glycan array binding signal (z-score),[18],0.361
same,glycan array binding signal (z-score),[19],-0.475
same,glycan array binding signal (z-score),[20],0.463
same,glycan array binding signal (z-score),[21],-0.781
same,glycan array binding signal (z-score),[22],2.92
same,glycan array binding signal (z-score),[23],0.345
same,glycan array binding signal (z-score),[24],0.727

# Source: the supplement of paper PMC8728848
